Source: PubChem
A selection: hits, their analogues and other compounds. The true share with any hit is near 19%.
HT1080 IDH1KD tx – kills HT-1080 cells with IDH1 knockdown | HT-1080 IDH1 knockdown viability, ATP luminescence, 48 h | AID 686971 | Potency, µM (highest dose often 46.1 µM), for inactives: at the highest dose activity, negative = toxicity, actives largely listed as cytotoxic | actives 2% (n = 360,000);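 note: potency is the fitted concentration of half-maximal effect; 0% = DMSO wells and -100% = cell-free medium wells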
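After a 2 h attachment period, IDH1KD HT-1080 cells took pin-transferred compound for 48 h at 37 °C; ATP-based luminescence after 10 min room-temperature reagent incubation reported viability.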
TDP1 cell CPT – DT40-hTDP1 cell growth loss with CPT | Potency, µM (series often up to 46.2 µM), inactives show top-dose activity change, negative = growth inhibition, usual class: inhibitors | actives 12% (n = 420,000) | chicken DT40 Tdp1-/-;hTDP1 cells + 20 nM CPT, ATP luminescence, 48 h; note: potency is the fitted concentration of half-maximal effect; nearly all actives have a fitted effect of over 55% in size
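Cell growth measured by CellTiter-Glo luminescence after a minimum 48 h, 37 C compound exposure with 20 nM CPT in Tdp1-knockout DT40 cells stably expressing hTDP1, seeded 400/well; qHTS titration format.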
HT1080-NT tox – kills 2HG-producing HT-1080-NT fibrosarcoma cells. HT-1080-NT fibrosarcoma viability, CellTiter-Glo ATP luminescence, 48 h. AID 686970. Potency, µM (series often up to 46.1 µM), without a hit: top-dose activity, negative = less viability, actives largely listed as cytotoxic. actives 1.6% (n = 360,000);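 note: NT is the 2HG producing partner of a matched IDH1 knockdown line; potency is the fitted concentration of half-maximal effect; 0% = DMSO-treated cells and -100% = media-only wells without cells; nearly all actives have a fitted effect of over 55% in size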
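HT-1080-NT; 750 cells/well; 5% FBS RPMI; 48 h compound, 37 degrees C; CellTiter-Glo luminescence; curve fitting and curve-class assignment.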
IL1B secr inh – blocks inflammasome-driven IL-1 beta release; activity change, % at 57.5 µM; AID 743279; actives 4.7% (n = 360,000); THP-1 LPS/ATP IL-1B secretion, AlphaLISA, 16 h; active compounds read low; in the data active = activity change below about -50%; inconclusive = mostly about -30% to -49%
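THP-1 cells pretreated 1 hr with compounds (up to 57.5 uM final), then stimulated with LPS (250 ng/mL final) plus ATP (1.25 mM final); secreted IL-1B measured by AlphaLISA after 16 hr, decreased signal indicating inhibition.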
TDP1 cell noCPT – qHTS for Inhibitors of human tyrosyl-DNA phosphodiesterase 1 (TDP1): qHTS in cells in absence of CPT. DT40 Tdp1-/- hTDP1 cells, no CPT, ATP luminescence, 48 h. Potency, µM (highest dose often 46.2 µM), without a hit: top-dose activity change, negative = growth inhibition, usual class: inhibitors. actives 15% (n = 420,000). AID 686978, 2013; note: potency is the fitted concentration of half-maximal effect; nearly all actives have a fitted effect of over 55% in size
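No-CPT arm: Tdp1-/-;hTDP1 DT40 cells (400/well) plus compounds, incubated ≥48 hr at 37 °C. Readout CellTiter-Glo luminescence.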
Numbers without * were called inactive; ? = inconclusive; / = no result given; [ ] = another dose, or the depositor's remark. Unless noted, calls come from the whole dose curve; as a rule, active = well fitted curve in the direction sought with a large enough effect; inconclusive = small, poorly fitted or top-dose-only effect, or another doubt; inactive = no such curve, though single readings can be large; an effect the other way counts as inactive or inconclusive. Unless noted, % is set by controls: 0 for no effect and ±100 for the full control effect.

SMILES	HT1080 IDH1KD tx	TDP1 cell CPT	HT1080-NT tox	IL1B secr inh	TDP1 cell noCPT
CCOCCCn1c(SCC(=O)Nc2ccc(C(C)C)cc2)nc2c(sc3ccccc32)c1=O	/	-23.2%	/	/	?
CC(C)NC(=O)C1(C)CN(S(C)(=O)=O)CC(=O)N1CCc1ccccc1 (centres undefined)	9.1%	4.7%	19.6%	0.0	11.9%
N/C(=N\OC(=O)N1CCOCC1)c1ccc(Br)cc1	-18.9%	20.6µM*	?	-20.7	?
Cn1c(=O)c2c(nc(SCC(=O)N3CCc4ccccc4C3)n2C)n(C)c1=O	23.6%	-1.4%	2.2%	-1.5	-6.6%
CC1CCN(S(=O)(=O)c2ccc3c(c2)oc(=O)n3CC(=O)NCc2ccc3c(c2)OCO3)CC1	0.7%	?	-0.2%	-16.7	?
CC1CCCCC1NC(=O)c1ccc(S(=O)(=O)NCC2CCCO2)cc1 (centres undefined)	0.7%	-8.9%	0.0%	4.2	?
Cc1ccc(-c2nnc(SC(C)C(=O)NCc3ccco3)n2C)cc1 (centres undefined)	/	-1.0%	/	/	-13.5%
Cc1c(NC(=O)c2cc(-c3ccccc3)nc3ccccc23)c(=O)n(-c2ccccc2)n1C	2.9%	?	0.7%	-7.5	?
COC(=O)C1CCN(C2=C(NS(=O)(=O)c3ccc(Cl)cc3)C(=O)c3ccccc3C2=O)CC1	?	?	?	0.0	-16.9%
CCCNC(=O)c1nc(C)n(-c2ccc([N+](=O)[O-])cc2)n1	16.4%	?	8.3%	21.2	-24.0%
COc1ccc(S(=O)(=O)N2CCN(C(c3ccccc3)c3ccccc3)CC2)cc1NC(C)=O	-2.1%	?	-1.7%	-17.3	-13.5%
Cc1ccc(S(=O)(=O)Nc2ccc(S(=O)(=O)Nc3nccs3)cc2)cc1C	-1.7%	14.3%	-0.1%	-12.2	-16.7%
Cc1ccc(Cn2c(C(=O)O)c(CNCc3ccc(OC(C)C)cc3)c3ccc(C)cc32)cc1	/	16.4µM*	/	/	?
O=C(Nc1cccc([N+](=O)[O-])c1)Nc1cccc([N+](=O)[O-])c1	?	4.61µM*	?	-57.0*	2.91µM*
Cc1[nH]c2ccc(C(=O)OC(C)C(=O)NCc3ccccc3)cc2c1C (centres undefined)	?	13µM*	?	-56.5*	6.51µM*
Cc1cccc(/C=N/NC(=O)C2CCCNC2=O)c1 (centres undefined)	21.3%	-4.0%	12.3%	11.7	-23.3%
COC(=O)C1=C(C)N(CCCC(=O)O)C(=O)NC1c1ccccc1OS(=O)(=O)c1ccc([N+](=O)[O-])cc1 (centres undefined)	2.3%	-3.6%	-1.7%	21.6	-3.2%
COc1cccc2c(=O)c(SC(F)(F)C(F)C(F)(F)F)c(C)[nH]c12 (centres undefined)	20.6µM*	?	?	13.8	18.4µM*
Cc1nc(Nc2ccc3c(c2)OCCO3)c2c(C)c(C)sc2n1	-5.5%	?	-7.1%	-15.1	20.6µM*
COc1ccccc1NC(=O)CN1CCN(CC(=O)Nc2ccc(OCc3ccccc3)cc2)CC1	?	?	?	?	16.4µM*
CCOC(=O)CN(C(=O)COc1ccc2c(C)cc(=O)oc2c1)c1ccc(OCC)cc1	7.1%	-3.6%	15.2%	-3.5	-12.7%
CN(C)CCCNS(=O)(=O)c1ccc(NC2CCCCCC2)c([N+](=O)[O-])c1	?	2.91µM*	?	-71.5*	2.31µM*
C/C(=N\Nc1nc(C)cc(-c2ccccc2)n1)c1ccc(F)cc1	-10.3%	?	3.8%	-14.7	7.31µM*
COc1ccc(C(C#N)CC(=O)c2ccc(OCc3ccccc3)c(OC)c2)cc1OC (centres undefined)	8.6%	?	-2.8%	6.1	?
O=C(Cc1ccc(F)cc1)Nc1ccc(S(=O)(=O)N2CCCC2)cc1	-0.9%	-26.8%	-9.4%	?	?
COc1cccc(-n2cc(C(=O)NCc3ccc(C)cc3)c3ccccc3c2=O)c1	/	14.6µM*	/	/	?
Cc1c(Cc2ccccc2)c(NCCCO)n2c(nc3ccccc32)c1C#N	-9.8%	20.6µM*	-15.4%	-20.0	16.4µM*
